Here are results for 25 compounds from PubChem BioAssay.

Assay [1] deals with Tumor necrosis factor receptor superfamily member 10B (Homo sapiens) (UniProt O14763). The assay is described as follows: caspase-8 TRAIL sensitization, hit retest, confirmation, cell-based, NB7+caspase-8, with/without TRAIL, luminescence panel (AID 651596). The conditions noted are these: NB7 neuroblastoma + caspase-8, TRAIL sensitization, luminescence viability, with TRAIL, mean of runs, at 10 µM, stronger effect = higher value.
Chain of Tumor necrosis factor receptor superfamily member 10B (Homo sapiens) (O14763 whole entry, looked up): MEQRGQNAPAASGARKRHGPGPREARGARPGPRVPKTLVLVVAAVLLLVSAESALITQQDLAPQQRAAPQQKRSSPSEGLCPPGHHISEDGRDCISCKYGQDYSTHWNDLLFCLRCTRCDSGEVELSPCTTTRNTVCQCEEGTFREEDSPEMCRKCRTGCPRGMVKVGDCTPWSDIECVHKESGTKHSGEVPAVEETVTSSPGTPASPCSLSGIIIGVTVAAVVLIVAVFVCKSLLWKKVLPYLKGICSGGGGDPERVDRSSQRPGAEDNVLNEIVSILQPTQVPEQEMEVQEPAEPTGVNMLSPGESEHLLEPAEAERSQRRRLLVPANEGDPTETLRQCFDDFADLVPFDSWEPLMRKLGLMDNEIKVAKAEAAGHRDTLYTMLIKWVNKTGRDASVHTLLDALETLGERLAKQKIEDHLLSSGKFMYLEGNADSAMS

Test in assay [2]: as above
As to conditions: NB7 neuroblastoma + caspase-8, without TRAIL, luminescence viability, without TRAIL, mean of runs, at 10 µM; in the data active = activity above about 50%; inactive = the rest.

Regarding `O=C(CCl)N=c1sccn1Cc1ccccc1Cl`, the activity came out at 99.6% in assay [1] and 98.9% in assay [2].

Take `COc1ccc(C=NNC(=O)NN=Cc2ccc(OC)c(OC)c2)cc1OC`: the figures for the activity in assay [1] and in assay [2] were 69% and 65%, respectively.

In the case of `O=c1/c(=C/c2ccccn2)sc2nc3ccccc3n12`, the figures for the activity in assay [1] and in assay [2] were 60% and 14.9%, respectively.

As for `COc1ccc(/C=C(\C#N)c2nc3ccccc3[nH]2)cc1O`, the activity in assay [1] was 56.5%; in assay [2], 72.5%.

Take `O=C(CN1C(=O)c2ccccc2S1(=O)=O)c1ccccc1F`: the activity in assay [1] amounted to 16.9%; in assay [2], 27.8%.

With `Cc1ccc(C(=O)NC2CCCCCCC2)c(Cl)c1`, the activity in assay [1] came out at 62.7%; in assay [2], 53.6%.

Turning to `Cc1ccc(/C=C(\C#N)c2nc3ccccc3[nH]2)s1`, the activity in assay [1] is 69.8%; in assay [2], 72%.

For `Fc1ccc(-c2nc(-c3cnccn3)no2)c(Cl)c1`, the activity in assay [1] was 59.1%; in assay [2] it was 58.1%.

As to `Cc1ccccc1C(=O)O/N=C(\N)c1cccc([N+](=O)[O-])c1`, the activity is 80.9% in assay [1] and 79.9% in assay [2].

As to `O=[N+]([O-])c1ccc(Sc2ccncn2)c([N+](=O)[O-])c1`, the activity turned out to be 16.8% in assay [1] and 65.8% in assay [2].

For the compound `Clc1ccc(-c2nnc(-c3ccccc3)o2)c(Cl)c1`, the values for the activity in assay [1] and in assay [2] were 81.8% and 79%, respectively.

Consider `C#CCSc1nnc(-c2sc(-c3ccccc3)nc2C)n1C`, for which the figures for the activity in assay [1] and in assay [2] were 84.7% and 90%, respectively.

For `O=C1Nc2ccccc2N(C(=O)c2ccc3ccccc3c2)C1c1nc2ccccc2[nH]1` (stereo not given), the values for the activity in assay [1] and in assay [2] were 48.1% and 43.4%, respectively.

Regarding `O=C(/C=C/c1ccc([N+](=O)[O-])cc1)Nc1ncc([N+](=O)[O-])s1`, the activity in assay [1] turned out to be 69.1%; in assay [2], 68.5%.

In the case of `O=C(N/N=C\c1cccc(OC(=O)c2ccco2)c1)c1ccc2c(c1)OCO2`, the values for the activity in assay [1] and in assay [2] were 83% and 74.1%, respectively.

For `COc1ccccc1NC(CC(=O)c1ccccc1)C(=O)OCC(=O)c1ccc(C)c(C)c1` (stereo not given), the activity in assay [1] was found to be 73.5%; in assay [2], 66.2%.

As to `COc1ccc(C(=O)N/N=C(/C)c2cccc(NC(=O)c3ccccc3F)c2)cc1`, the activity in assay [1] worked out at 53.5%; in assay [2], 62.1%.

Regarding `Cc1ccccc1-n1nnnc1Sc1nnnn1-c1ccccc1`, the activity amounted to 46.1% in assay [1] and 91.3% in assay [2].

With `COc1cc(/C=C2\Oc3ccc(C#Cc4ccc(O)cc4)cc3C2=O)cc(OC)c1`, the activity came to 80.5% in assay [1] and 83.2% in assay [2].

Turning to `O=C(Nc1ccccc1NC(=O)c1c(F)c(F)c(F)c(F)c1F)c1c(F)c(F)c(F)c(F)c1F`, the activity in assay [1] worked out at 90.2%; in assay [2], 96.2%.

As for `CC(C)(C)OC(=O)NCCCCCNC(=O)c1[nH]cnc1C(=O)Nc1cc(Br)ccc1F`, the activity turned out to be 78.2% in assay [1] and 63.6% in assay [2].

Consider `N#Cc1c(NC(=O)c2ccccc2)sc2c1CCCCC2`, for which the activity in assay [1] stood at 46.5%; in assay [2], 49.6%.

As to `Cc1onc(-c2ccccc2Cl)c1C(=O)O/N=C(\N)c1cccc([N+](=O)[O-])c1`, the activity worked out at 92.2% in assay [1] and 93.3% in assay [2].

As for `COc1ccc(/C=N/OC(=O)Nc2ccccc2OC)cc1`, the activity in assay [1] came to 56.9%; in assay [2], 63.3%.

Consider `CN(CCO)c1cc(Sc2nc3ccccc3s2)c2nonc2c1[N+](=O)[O-]`, for which the activity in assay [1] worked out at 18.5%; in assay [2], 91.7%.
